# Screening data as filed in PubChem BioAssay.
# Shown are actives, neighbours in structure and some others; about 19% of the full set was active somewhere.
# HT1080 IDH1KD tx = qHTS for induction of synthetic lethality in tumor cells producing 2HG: qHTS for the HT-1080-IDH1KD cell line; HT-1080 IDH1 knockdown viability, ATP luminescence, 48 h; Potency, µM (titrated, usually from 46.1 µM), usual class: cytotoxic; hit rate 2% among 360,000
#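 HT-1080-IDH1KD cells (IDH1 knocked down), 750/well in RPMI with 5% FBS, treated with compound 48 h at 37 degrees C. Viability by CellTiter-Glo luminescence, normalised to DMSO and no-cell wells; concentration-response curves classed.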
# HT1080-NT tox = qHTS for induction of synthetic lethality in tumor cells producing 2HG: qHTS for the HT-1080-NT fibrosarcoma cell line; HT-1080-NT fibrosarcoma viability, CellTiter-Glo ATP luminescence, 48 h; Potency, µM (top dose mostly 46.1 µM), actives largely listed as cytotoxic; hit rate 1.6% among 360,000; AID 686970, 2013;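 note: NT is the 2HG producing partner of a matched IDH1 knockdown line; nearly all actives have a fitted effect of over 55% in size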
#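 Toxicity toward the 2HG-producing NT line was scored as %Activity, normalised to DMSO and no-cell wells, from CellTiter-Glo luminescence after 48 hours' treatment.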
# TDP1 cell noCPT = qHTS for Inhibitors of human tyrosyl-DNA phosphodiesterase 1 (TDP1): qHTS in cells in absence of CPT; DT40 Tdp1-/- hTDP1 cells, no CPT, ATP luminescence, 48 h; Potency, µM (titrated, usually from 46.2 µM), most hits filed as inhibitors; hit rate 15% among 420,000; note: nearly all actives have a fitted effect of over 55% in size
#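 Readout: luminescence from CellTiter-Glo after 30 min in the dark at RT. Cells: DT40 Tdp1-/- with stable hTDP1, 400/well. Exposure: compounds alone, ≥48 hr, 37 °C.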
# IL1B secr inh = qHTS for Inhibitors of Inflammasome Signaling: IL-1-beta AlphaLISA Primary Screen. THP-1 LPS/ATP IL-1B secretion, AlphaLISA, 16 h; hits give low values. activity change, % at 57.5 µM. hit rate 4.7% among 360,000; in the data active = activity change below about -50%; inconclusive = mostly about -30% to -49%
#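 THP-1 cells pretreated 1 hr with compounds (up to 57.5 uM final), then stimulated with LPS (250 ng/mL final) plus ATP (1.25 mM final); secreted IL-1B measured by AlphaLISA after 16 hr, decreased signal indicating inhibition.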
# DT40 TDP1 CPT = qHTS for Inhibitors of human tyrosyl-DNA phosphodiesterase 1 (TDP1): qHTS in cells in presence of CPT; Potency, µM (titrated, usually from 46.2 µM), most hits filed as inhibitors; chicken DT40 Tdp1-/-;hTDP1 cells + 20 nM CPT, ATP luminescence, 48 h; hit rate 12% among 420,000; AID 686979, 2013; note: nearly all actives have a fitted effect of over 55% in size
#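 Cell growth measured by CellTiter-Glo luminescence after a minimum 48 h, 37 C compound exposure with 20 nM CPT in Tdp1-knockout DT40 cells stably expressing hTDP1, seeded 400/well; qHTS titration format.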
# uPA generation = qHTS for Inhibitors of Cell Surface uPA Generation. cell surface uPA generation assay, qHTS. hit rate 0.31% among 330,000. Potency, µM (titrated, usually from 38.3 µM), most hits filed as inhibitors; active = well fitted inhibition curve with a large enough effect; inconclusive = small, poorly fitted or top-dose-only effect; inactive = no such curve, though single readings can be large or run the other way; tested in mouse RAW 264.7 cells; note: nearly all actives have a fitted effect of over 55% in size
# Numbers stand for hits; . = inactive; ? = inconclusive; / = not tested or not shown. Unless noted, calls come from the whole dose curve; as a rule, active = well fitted curve in the direction sought with a large enough effect; inconclusive = small, poorly fitted or top-dose-only effect, or another doubt; inactive = no such curve, though single readings can be large; an effect the other way counts as inactive or inconclusive.
SMILES,HT1080 IDH1KD tx,HT1080-NT tox,TDP1 cell noCPT,IL1B secr inh,DT40 TDP1 CPT,uPA generation
CC(C)C(=O)Nc1cccc(C(=O)Nc2nnc(CC(C)(C)C)s2)c1,/,/,?,/,.,/
CC(C)(C)NC(=S)N1CCC(C(=O)c2ccc(Cl)cc2)CC1,.,.,.,.,.,.
C/C(=N/NC(=O)c1ccc(Br)o1)c1cccc(NC(=O)c2ccc(C)o2)c1,.,.,20.6µM,.,16.4µM,.
CCC(C)NS(=O)(=O)c1ccc(NC(=O)C(Sc2ccccc2)c2ccccc2)cc1 (configuration not stated),?,.,?,-54.4,?,.
COc1ccc(NC(=O)C2Cc3ccccc3N2C(=O)c2ccccc2)c(OC)c1 (configuration not stated),/,/,.,/,.,/
O=C1NC2=C(C(=O)CCC2)C(c2ccccc2)N1 (configuration not stated),.,.,.,.,.,.
COc1ccc(N(CC(=O)NCc2ccc3c(c2)OCO3)S(=O)(=O)c2ccccc2[N+](=O)[O-])c(OC)c1,.,.,?,.,25.9µM,.
F[B-](F)(F)c1cc2cc(Br)ccc2s1,.,.,.,-62.1,.,.
CC(=O)N1CCc2c(sc3c2c(=O)n(Cc2ccccc2)c(=O)n3Cc2ccc(C)cc2)C1,/,/,.,/,.,/
CC(CC(=O)c1ccccc1)=NCC(O)CN=C(C)CC(=O)c1ccccc1 (configuration not stated),.,.,?,.,?,/
COCC(=O)N1C[C@H]2CON(C)[C@H]2C[C@H]1c1cccc(-c2ccccc2OC)c1,.,.,.,.,.,/
COc1ccc(OC)c(NS(=O)(=O)c2ccc(NC(=O)C3COc4ccccc4O3)cc2)c1 (configuration not stated),?,?,18µM,-68,15µM,.
O=[N+]([O-])c1ccc(N2CCN(S(=O)(=O)c3ccc(Cl)c(Cl)c3)CC2)cc1NCCN1CCOCC1,.,.,8.2µM,.,?,.
COc1ccc2oc3cc(C)[n+]([O-])c(-c4ccc(C)cc4)c3c2c1,.,.,0.21µM,.,?,.
CCN(CC)S(=O)(=O)c1nnc(NC(=O)COc2ccccc2F)s1,/,/,.,/,.,/
CC(C)CCCN1C(N(C)C)=NC[C@@H]1Cc1ccccc1,.,.,21µM,.,21µM,?
CCCN1CCc2c(sc3nc(SCC)n(-c4ccccc4)c(=O)c23)C1,.,.,15µM,.,?,.
CCOC(=O)c1sc(-c2ccc(Cl)cc2Cl)nc1O,.,.,18.4µM,.,25.9µM,.
CCCCN(C)C(=O)CSc1nc2ccccc2nc1Cc1ccc(C)cc1,/,/,16µM,/,?,/
COc1ccccc1-n1nc(-c2ccccc2)c2cnc3cc(C(F)(F)F)ccc3c21,/,/,.,/,.,/
Nc1nc(OCC2CCCCC2)c2[nH]cnc2n1,?,?,?,.,.,?
Cc1ccc(NC(=O)c2cc(C(=O)c3cc(Cl)ccc3O)cn(-c3ccc(C)cc3)c2=O)cc1,.,.,21µM,.,18µM,.
CCCCCCc1ccc(OC(=O)c2ccncc2)cc1,.,.,.,.,.,.
Cc1ccc(NC(=O)N2CCCC(c3nc(-c4ccc(F)cc4)no3)C2)cc1 (configuration not stated),.,.,?,.,23µM,.
CC(=O)c1ccc(NC(=O)CSc2nc3[nH]c(=O)cc(O)c3s2)cc1,.,.,?,.,?,.
SMILES,HT1080 IDH1KD tx,HT1080-NT tox,TDP1 cell noCPT,IL1B secr inh,DT40 TDP1 CPT,uPA generation
C=CCn1nc(C(=O)Nc2ccc(OC)cc2)cc1-c1sc(NC(=O)c2ccccc2)nc1C,.,.,?,.,18µM,/
COc1ccc(CNC(=O)C(c2ccc(C)o2)N(Cc2cccs2)C(=O)Cc2cccs2)cc1 (configuration not stated),.,?,?,?,29µM,.
CCCCCCCN(c1ccccc1)[C@@H]1C[C@H]2CCCC(=O)N3CC[C@@H](C1)[C@@H]23,.,.,10.3µM,-108.3,11.6µM,.
O=C(O)CC(C(=O)Nc1ccc(Cl)cc1)N1CCCCCC1 (configuration not stated),.,.,.,.,.,.
Cc1c(CNCCCc2ccccc2)c(C(=O)O)c(C)n1Cc1cccc(Cl)c1,/,/,21µM,/,?,/
Cc1cccc2cc(CN(Cc3nnnn3C3CCCC3)C3CCCCC3)c(=O)[nH]c12,.,.,?,.,21µM,.
CC(CNC(=O)CN1C(=O)COc2ccc(S(=O)(=O)N3CCCCC3)cc21)c1ccccc1 (configuration not stated),.,.,.,.,?,.
COCCSc1nc2c([nH]c3ccccc32)c(=O)n1-c1ccc(OC)c(OC)c1,/,/,?,/,.,/
COc1ccc(/C([O-])=C(/C(=S)Nc2ccc(C)c(C)c2)n2c[n+](C)c3ccccc32)cc1OC,.,.,?,.,29µM,/
FC(F)(F)c1ccc(Sc2n[nH]c(C(F)(F)F)n2)nc1,.,.,29.1µM,.,?,.
Cn1cnc(C(=O)NC2CCN(C(=O)OC(C)(C)C)CC2)c1C(=O)NC1CCN(C(=O)OC(C)(C)C)CC1,.,.,.,.,.,.
COc1ccc2[nH]c3c(c2c1)CCN1C(=O)N([C@@H](C)C(=O)NCc2ccc(C)cc2)C(=O)[C@]31C,.,.,?,.,.,.
CCCn1c(C(C)Nc2nc(-c3ccc(OC)cc3)cs2)nc2ccccc21 (configuration not stated),.,.,?,.,?,.
COc1cccc(CNC(=O)C2CCCN(S(=O)(=O)N(C)c3ccc(F)cc3)C2)c1OC (configuration not stated),/,/,3.7µM,/,3.3µM,/
CCC1(O)CC(c2ccccc2)=NN1C(=O)c1ccccc1F (configuration not stated),.,.,.,.,.,.
O=C(c1cccc2ccccc12)N1CCN=C1SCc1ccc([N+](=O)[O-])cc1,.,.,?,-65,.,.
Cc1nn(-c2ccccc2)c(Cl)c1/C=N/NC(=O)c1cccc(S(=O)(=O)N2CCCC2)c1,.,.,10µM,.,.,.
Cc1ccc(C(CCNC(C)c2cccs2)c2ccco2)cc1 (configuration not stated),?,?,18µM,?,?,.
